This is part of a sample that, as a whole, favours compounds with a hit. Of some 79,000 tested, about 15% had one in any assay. Values without a mark were called inactive. The source made the active and inactive calls. Rule as the data show it: active = growth inhibition above about 70%; inactive = the rest.
Columns and labels:
[1] = NCI Yeast Anticancer Drug Screen. Data for the rad50 strain (AID 155);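 also: 0% = growth of vehicle-only cultures of the same strain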; conditions: S. cerevisiae rad50 strain growth inhibition, hits give high values
How it was run: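 Cells are treated with compound, grown, and their growth is then scored against vehicle-only cultures of the same repair-deficient yeast strain.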

[2] = NCI Yeast Anticancer Drug Screen. Data for the mec2-1 strain (AID 157); conditions: S. cerevisiae mec2-1 strain, hits give high values
How it was run: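 Cells of the genetically defined mec2-1 yeast strain are incubated with test compound. Inhibition of growth is calculated against vehicle-treated controls.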

[3] = NCI Yeast Anticancer Drug Screen. Data for the sgs1 mgt1 strain (AID 161);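 also: 0% = growth of cultures given vehicle only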; conditions: S. cerevisiae sgs1 mgt1 strain, hits give high values
How it was run: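 Read-out: growth inhibition vs vehicle controls. Cells: mutant yeast strain deficient in DNA damage repair.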

[4] = NCI Yeast Anticancer Drug Screen. Data for the cln2 rad14 strain (AID 165);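 also: 0% = growth equal to vehicle treated cultures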; conditions: S. cerevisiae cln2 rad14 strain, hits give high values
How it was run: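 The screen exposed genetically defined yeast (cln2 rad14) to test compounds and scored growth inhibition relative to vehicle-treated controls.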

[5] = NCI Yeast Anticancer Drug Screen. Data for the bub3 strain (AID 167); conditions: S. cerevisiae bub3 mutant strain, hits give high values
How it was run: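 Part of a panel of yeast mutants defective in DNA damage repair or cell cycle regulation. Each strain is grown with compound, and inhibition is calculated relative to solvent-treated cultures.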

[6] = NCI Yeast Anticancer Drug Screen. Data for the mlh1 rad18 strain (AID 175); conditions: S. cerevisiae mlh1 rad18 strain growth inhibition, hits give high values
How it was run: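 Compound-treated yeast growth, normalised to vehicle controls. Strain bears defined DNA repair mutations.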

[7] = at 5.0 µM (retest, dose inferred, filed as 0.5)
[8] = at 50.0 µM (retest, dose inferred, filed as 5.0)

With `CCCCCC(CCCCC)OC(=O)CCN(CCCCC)CCCCC` the growth inhibition [1, 7] was 2%, the growth inhibition [1, 8] was 81% (active) and the growth inhibition ([1]; at 50.0 µM) was 74% (active). The growth inhibition [2, 7] was 6%, the growth inhibition [2, 8] was 86% (active) and the growth inhibition ([2]; at 50.0 µM) was 46.1%. The growth inhibition [3, 7] was 14%, the growth inhibition [3, 8] was 97% (active) and the growth inhibition ([3]; at 50.0 µM) was 84% (active). The growth inhibition [4, 7] was 5%, the growth inhibition [4, 8] was 75% (active) and the growth inhibition ([4]; at 50.0 µM) was 72% (active). The growth inhibition [5, 7] was 1%, the growth inhibition [5, 8] was 87% (active) and the growth inhibition ([5]; at 50.0 µM) was 51.9%. The growth inhibition [6, 7] was 3%, the growth inhibition [6, 8] was 94% (active) and the growth inhibition ([6]; at 50.0 µM) was 68.9%.

`NC(=O)Nc1cc(=O)[nH]c(=S)[nH]1` showed a growth inhibition [1, 7] of -2%, a growth inhibition [1, 8] of -2% and a growth inhibition ([1]; at 50.0 µM) of 6.9%. For the same compound, the growth inhibition [2, 7] was 4%, the growth inhibition [2, 8] was -1% and the growth inhibition ([2]; at 50.0 µM) was 8.65%. It also gave a growth inhibition [3, 7] of 0%, a growth inhibition [3, 8] of 0% and a growth inhibition ([3]; at 50.0 µM) of -9.9%. It also gave a growth inhibition [4, 7] of -1%, a growth inhibition [4, 8] of -5% and a growth inhibition ([4]; at 50.0 µM) of 5.05%. The growth inhibition [5, 7] was -1%, the growth inhibition [5, 8] was -4% and the growth inhibition ([5]; at 50.0 µM) was 42.4%. It also gave a growth inhibition [6, 7] of -3%, a growth inhibition [6, 8] of -2% and a growth inhibition ([6]; at 50.0 µM) of -23.1%.

Work on `O=[N+]([O-])c1ccccc1OS(=O)(=O)c1ccccc1` yielded a growth inhibition [1, 7] of 0%, a growth inhibition [1, 8] of -2% and a growth inhibition ([1]; at 50.0 µM) of -2.5%. The growth inhibition [2, 7] was -12%, the growth inhibition [2, 8] was -8% and the growth inhibition ([2]; at 50.0 µM) was -1.1%. It also gave a growth inhibition [3, 7] of 4%, a growth inhibition [3, 8] of 20% and a growth inhibition ([3]; at 50.0 µM) of -0.45%. The growth inhibition [4, 7] was -25%, the growth inhibition [4, 8] was 36% and the growth inhibition ([4]; at 50.0 µM) was 6.4%. The growth inhibition [5, 7] was -4%, the growth inhibition [5, 8] was 6% and the growth inhibition ([5]; at 50.0 µM) was 14.3%. The growth inhibition [6, 7] was -6%, the growth inhibition [6, 8] was 3% and the growth inhibition ([6]; at 50.0 µM) was 0.65%.

`O=C(N/N=C/c1ccccn1)c1ccccc1[O-].O=C(N/N=C/c1ccccn1)c1ccccc1[O-].[Co+2]` showed a growth inhibition [1, 7] of 5%, a growth inhibition [1, 8] of 0% and a growth inhibition ([1]; at 50.0 µM) of 38.2%. The growth inhibition [2, 7] was 21%, the growth inhibition [2, 8] was 0% and the growth inhibition ([2]; at 50.0 µM) was 48.1%. It also gave a growth inhibition [3, 7] of 13%, a growth inhibition [3, 8] of 5% and a growth inhibition ([3]; at 50.0 µM) of 42.5%. The growth inhibition [4, 7] was 14%, the growth inhibition [4, 8] was 2% and the growth inhibition ([4]; at 50.0 µM) was 72.8% (active). For the same compound, the growth inhibition [5, 7] was 17%, the growth inhibition [5, 8] was 2% and the growth inhibition ([5]; at 50.0 µM) was 99.2% (active). For the same compound, the growth inhibition [6, 7] was 18%, the growth inhibition [6, 8] was -2% and the growth inhibition ([6]; at 50.0 µM) was 66.8%.

In the case of `CN(C)CCC(/C=C/c1ccccc1)=N\Nc1ccc(Cl)cc1`, the growth inhibition [1, 7] is reported as 27%, the growth inhibition [1, 8] is reported as 99% (active) and the growth inhibition ([1]; at 50.0 µM) is reported as 99.2% (active). The growth inhibition [2, 7] was 17%, the growth inhibition [2, 8] was 99% (active) and the growth inhibition ([2]; at 50.0 µM) was 99% (active). The growth inhibition [3, 7] was 56%, the growth inhibition [3, 8] was 100% (active) and the growth inhibition ([3]; at 50.0 µM) was 99.1% (active). For the same compound, the growth inhibition [4, 7] was 12%, the growth inhibition [4, 8] was 99% (active) and the growth inhibition ([4]; at 50.0 µM) was 99.2% (active). The growth inhibition [5, 7] was 46%, the growth inhibition [5, 8] was 99% (active) and the growth inhibition ([5]; at 50.0 µM) was 99.3% (active). The growth inhibition [6, 7] was 42%, the growth inhibition [6, 8] was 99% (active) and the growth inhibition ([6]; at 50.0 µM) was 85.3% (active).

With `Cc1c2ccccc2c(C)c2c1cc(F)c1ccccc12` the growth inhibition [1, 7] was 32%, the growth inhibition [1, 8] was 88% (active) and the growth inhibition ([1]; at 50.0 µM) was 96.1% (active). The growth inhibition [2, 7] was 43%, the growth inhibition [2, 8] was 92% (active) and the growth inhibition ([2]; at 50.0 µM) was 97.3% (active). For the same compound, the growth inhibition [3, 7] was 46%, the growth inhibition [3, 8] was 94% (active) and the growth inhibition ([3]; at 50.0 µM) was 96.4% (active). The growth inhibition [4, 7] was 34%, the growth inhibition [4, 8] was 91% (active) and the growth inhibition ([4]; at 50.0 µM) was 94.5% (active). For the same compound, the growth inhibition [5, 7] was 21%, the growth inhibition [5, 8] was 90% (active) and the growth inhibition ([5]; at 50.0 µM) was 94.8% (active). For the same compound, the growth inhibition [6, 7] was 55%, the growth inhibition [6, 8] was 89% (active) and the growth inhibition ([6]; at 50.0 µM) was 93.8% (active).

Source: PubChem BioAssay (NCI)
